# What was measured:
# [1] = molecular target: Large ribosomal subunit protein eL36 (UniProt Q9Y3U8); experiment: cross-linking mass spectrometry
# Obscurin = Obscurin (UniProt Q5VST9); experiment: cross-linking mass spectrometry
# [2] = molecular target: Inositol 1,4,5-trisphosphate-gated calcium channel ITPR2 (UniProt Q14571); experiment: cross-link between two proteins; cross-linking mass spectrometry
# [3] = molecular target: Nucleolar and coiled-body phosphoprotein 1 (UniProt Q14978); experiment: as above
# [4] = molecular target: Putative ribosomal protein eS10-like (UniProt Q9NQ39); experiment: as above
# [5] = molecular target: Ragulator complex protein LAMTOR3 (UniProt Q9UHA4); experiment: as above
# Ragulator complex protein LAMTOR3, sequence (Q9UHA4 whole entry, one chain of several): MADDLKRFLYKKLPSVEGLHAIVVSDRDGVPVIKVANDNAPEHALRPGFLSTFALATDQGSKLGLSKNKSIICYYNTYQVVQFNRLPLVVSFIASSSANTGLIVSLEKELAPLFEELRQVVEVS
# [6] = molecular target: Synaptonemal complex protein 2-like (UniProt Q5T4T6); experiment: as above
# [7] = molecular target: V-type proton ATPase subunit D (UniProt Q9Y5K8); experiment: as above
# V-type proton ATPase subunit D, sequence (Q9Y5K8 whole entry): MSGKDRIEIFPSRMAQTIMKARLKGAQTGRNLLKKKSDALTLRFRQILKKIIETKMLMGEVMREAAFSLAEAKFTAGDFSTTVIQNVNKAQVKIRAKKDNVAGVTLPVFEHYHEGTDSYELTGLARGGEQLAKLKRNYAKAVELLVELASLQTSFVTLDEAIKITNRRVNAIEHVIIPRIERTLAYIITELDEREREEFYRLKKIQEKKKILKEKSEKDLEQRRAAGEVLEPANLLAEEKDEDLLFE
# [8] = molecular target: Zinc finger protein 28 homolog (UniProt Q8NHY6); experiment: as above
# Zinc finger protein 786 = molecular target: T1, Zinc finger protein 786 (UniProt Q8N393); experiment: as above
# T1 sequence: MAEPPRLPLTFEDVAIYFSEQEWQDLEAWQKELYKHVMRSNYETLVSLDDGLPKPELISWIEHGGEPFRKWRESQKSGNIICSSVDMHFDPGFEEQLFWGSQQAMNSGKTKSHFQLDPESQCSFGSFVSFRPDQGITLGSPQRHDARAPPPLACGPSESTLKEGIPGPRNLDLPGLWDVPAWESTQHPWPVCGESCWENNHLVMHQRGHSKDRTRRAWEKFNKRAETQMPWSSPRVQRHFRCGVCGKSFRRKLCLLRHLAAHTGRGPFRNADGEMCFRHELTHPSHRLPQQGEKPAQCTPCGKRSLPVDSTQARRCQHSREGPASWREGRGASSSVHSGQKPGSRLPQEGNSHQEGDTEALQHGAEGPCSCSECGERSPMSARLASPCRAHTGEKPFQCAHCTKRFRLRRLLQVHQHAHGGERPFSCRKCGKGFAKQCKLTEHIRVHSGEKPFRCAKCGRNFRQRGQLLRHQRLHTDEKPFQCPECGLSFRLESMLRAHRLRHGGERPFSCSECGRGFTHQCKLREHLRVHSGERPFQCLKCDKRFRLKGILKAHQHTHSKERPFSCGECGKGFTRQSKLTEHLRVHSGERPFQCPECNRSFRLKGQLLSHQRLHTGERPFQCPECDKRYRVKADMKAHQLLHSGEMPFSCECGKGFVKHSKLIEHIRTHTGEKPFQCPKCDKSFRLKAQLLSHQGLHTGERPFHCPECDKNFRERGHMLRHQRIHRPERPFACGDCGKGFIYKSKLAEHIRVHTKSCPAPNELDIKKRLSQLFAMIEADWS
# [9] = molecular target: Cullin-associated NEDD8-dissociated protein 1 (UniProt Q86VP6); experiment: co-fractionation; co-fractionation; cross-linking mass spectrometry
# Cullin-associated NEDD8-dissociated protein 1, sequence (Q86VP6 whole entry): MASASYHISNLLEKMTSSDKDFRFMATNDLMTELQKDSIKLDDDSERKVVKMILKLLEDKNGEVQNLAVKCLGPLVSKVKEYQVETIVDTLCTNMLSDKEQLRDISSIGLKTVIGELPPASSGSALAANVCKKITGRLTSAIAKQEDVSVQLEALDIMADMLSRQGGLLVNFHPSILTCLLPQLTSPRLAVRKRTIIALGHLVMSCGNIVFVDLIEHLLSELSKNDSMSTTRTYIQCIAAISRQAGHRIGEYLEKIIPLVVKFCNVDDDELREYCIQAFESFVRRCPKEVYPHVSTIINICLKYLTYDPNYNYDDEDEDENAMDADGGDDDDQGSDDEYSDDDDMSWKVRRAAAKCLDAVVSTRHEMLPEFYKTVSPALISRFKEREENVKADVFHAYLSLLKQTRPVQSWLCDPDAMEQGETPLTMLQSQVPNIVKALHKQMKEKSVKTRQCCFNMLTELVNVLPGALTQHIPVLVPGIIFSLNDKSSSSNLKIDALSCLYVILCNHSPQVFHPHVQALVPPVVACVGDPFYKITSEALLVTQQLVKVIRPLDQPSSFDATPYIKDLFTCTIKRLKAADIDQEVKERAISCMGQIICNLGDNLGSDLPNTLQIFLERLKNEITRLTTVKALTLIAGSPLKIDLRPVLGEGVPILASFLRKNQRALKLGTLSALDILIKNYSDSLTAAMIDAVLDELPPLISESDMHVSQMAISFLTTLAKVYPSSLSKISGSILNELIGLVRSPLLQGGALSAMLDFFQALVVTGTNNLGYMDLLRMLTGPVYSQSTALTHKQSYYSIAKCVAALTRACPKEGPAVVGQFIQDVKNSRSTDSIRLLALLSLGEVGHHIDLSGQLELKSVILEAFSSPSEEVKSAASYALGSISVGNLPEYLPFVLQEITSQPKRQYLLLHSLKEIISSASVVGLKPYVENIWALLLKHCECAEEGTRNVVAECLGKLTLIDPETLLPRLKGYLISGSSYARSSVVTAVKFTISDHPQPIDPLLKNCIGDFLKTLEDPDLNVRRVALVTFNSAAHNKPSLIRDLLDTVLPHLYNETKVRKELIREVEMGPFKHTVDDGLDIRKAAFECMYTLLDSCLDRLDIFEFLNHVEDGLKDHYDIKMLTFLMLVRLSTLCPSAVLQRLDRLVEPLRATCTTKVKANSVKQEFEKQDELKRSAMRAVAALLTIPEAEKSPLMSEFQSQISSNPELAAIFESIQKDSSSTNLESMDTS
# Actin-related protein 2 = Actin-related protein 2 (UniProt P61160); experiment: cross-link between two proteins; co-fractionation; cross-linking mass spectrometry
# [10] = molecular target: Actin-related protein 2/3 complex subunit 1A (UniProt Q92747); experiment: as above
# [11] = molecular target: Actin-related protein 2/3 complex subunit 3 (UniProt O15145); experiment: as above
# [12] = molecular target: Actin-related protein 2/3 complex subunit 4 (UniProt P59998); experiment: as above
# [13] = molecular target: Vacuolar protein sorting-associated protein 35 (UniProt Q96QK1); experiment: as above
# [14] = molecular target: Enhancer of rudimentary homolog (UniProt P84090); experiment: cross-link between two proteins; affinity purification or IP with mass spectrometry; cross-linking mass spectrometry
# Histone H1.4, P10412, sequence (P10412 whole entry): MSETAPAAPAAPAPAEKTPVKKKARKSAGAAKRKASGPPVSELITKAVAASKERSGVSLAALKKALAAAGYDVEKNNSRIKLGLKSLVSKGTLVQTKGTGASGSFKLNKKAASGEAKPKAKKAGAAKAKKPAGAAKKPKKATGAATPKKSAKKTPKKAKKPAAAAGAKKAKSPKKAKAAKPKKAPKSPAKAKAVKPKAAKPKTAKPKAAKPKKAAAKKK
# Cullin-1, Q13616, sequence (Q13616 whole entry): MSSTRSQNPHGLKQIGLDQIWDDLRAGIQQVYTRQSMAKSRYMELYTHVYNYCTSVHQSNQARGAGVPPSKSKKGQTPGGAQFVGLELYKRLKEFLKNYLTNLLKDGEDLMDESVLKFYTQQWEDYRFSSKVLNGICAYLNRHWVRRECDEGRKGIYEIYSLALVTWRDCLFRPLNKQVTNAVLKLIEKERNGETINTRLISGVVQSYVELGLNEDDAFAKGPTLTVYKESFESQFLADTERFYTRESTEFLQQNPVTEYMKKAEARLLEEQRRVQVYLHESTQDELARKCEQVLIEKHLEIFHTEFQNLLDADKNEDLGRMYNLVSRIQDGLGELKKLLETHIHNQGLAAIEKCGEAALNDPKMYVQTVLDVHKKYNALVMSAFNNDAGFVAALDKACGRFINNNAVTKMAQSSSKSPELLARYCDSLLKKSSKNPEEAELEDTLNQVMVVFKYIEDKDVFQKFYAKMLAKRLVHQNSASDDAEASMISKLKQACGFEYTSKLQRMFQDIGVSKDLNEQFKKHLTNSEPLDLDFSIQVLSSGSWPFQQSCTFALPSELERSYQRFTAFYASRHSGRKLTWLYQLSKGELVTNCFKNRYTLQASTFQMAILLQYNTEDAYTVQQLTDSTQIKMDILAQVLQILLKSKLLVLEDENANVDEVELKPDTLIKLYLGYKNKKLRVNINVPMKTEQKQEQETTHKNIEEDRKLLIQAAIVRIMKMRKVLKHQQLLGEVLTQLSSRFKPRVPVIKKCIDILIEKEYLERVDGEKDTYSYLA
# Ragulator complex protein LAMTOR1, Q6IAA8, sequence (Q6IAA8 whole entry, one chain of several): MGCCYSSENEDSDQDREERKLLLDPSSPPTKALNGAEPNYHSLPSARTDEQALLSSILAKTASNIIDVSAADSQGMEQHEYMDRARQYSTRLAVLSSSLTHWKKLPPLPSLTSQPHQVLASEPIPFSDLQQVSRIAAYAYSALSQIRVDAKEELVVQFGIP
# V-type proton ATPase catalytic subunit A, P38606, sequence (P38606 whole entry): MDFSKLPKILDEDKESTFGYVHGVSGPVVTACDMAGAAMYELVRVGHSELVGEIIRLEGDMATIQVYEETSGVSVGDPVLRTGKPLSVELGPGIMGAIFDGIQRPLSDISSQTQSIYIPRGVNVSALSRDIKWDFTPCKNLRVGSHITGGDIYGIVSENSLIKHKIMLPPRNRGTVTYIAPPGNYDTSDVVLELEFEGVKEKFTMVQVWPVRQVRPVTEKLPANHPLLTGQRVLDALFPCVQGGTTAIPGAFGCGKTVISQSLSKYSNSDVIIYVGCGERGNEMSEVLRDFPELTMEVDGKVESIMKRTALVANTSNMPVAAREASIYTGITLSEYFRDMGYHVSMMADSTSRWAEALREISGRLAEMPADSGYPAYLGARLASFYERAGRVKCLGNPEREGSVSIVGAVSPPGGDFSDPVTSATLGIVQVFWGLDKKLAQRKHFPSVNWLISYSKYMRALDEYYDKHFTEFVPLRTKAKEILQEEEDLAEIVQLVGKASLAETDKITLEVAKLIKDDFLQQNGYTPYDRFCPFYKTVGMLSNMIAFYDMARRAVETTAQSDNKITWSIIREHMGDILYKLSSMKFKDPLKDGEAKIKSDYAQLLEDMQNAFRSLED
substance,measurement,setting,value
"Small ribosomal subunit protein uS17, P62280",listed as a hit,[1],yes
"Large ribosomal subunit protein eL8, P62424",listed as a hit,Obscurin,yes
"Large ribosomal subunit protein uL29, P42766",listed as a hit,[2],yes
"Small ribosomal subunit protein eS7, P62081",listed as a hit,[3],yes
"Small ribosomal subunit protein eS10, P46783",listed as a hit,[4],yes
"Ragulator complex protein LAMTOR1, Q6IAA8",listed as a hit,[5],yes
"Large ribosomal subunit protein uL5, P62913",listed as a hit,[6],yes
"V-type proton ATPase catalytic subunit A, P38606",listed as a hit,[7],yes
"Large ribosomal subunit protein uL1, P62906",listed as a hit,[8],yes
"Histone H1.4, P10412",listed as a hit,Zinc finger protein 786,yes
"Cullin-1, Q13616",listed as a hit,[9],yes
"Actin-related protein 2/3 complex subunit 5, O15511",listed as a hit,Actin-related protein 2,yes
"Actin-related protein 3, P61158",listed as a hit,[10],yes
"Actin-related protein 2/3 complex subunit 2, O15144",listed as a hit,[11],yes
same,listed as a hit,[12],yes
"Vacuolar protein sorting-associated protein 26A, O75436",listed as a hit,[13],yes
"DNA-directed RNA polymerase II subunit RPB1, P24928",listed as a hit,[14],yes
